Pin1 inh: qHTS Assay to Find Inhibitors of Pin1; Peptidyl-prolyl cis-trans isomerase NIMA-interacting 1 (Homo sapiens), Q13526; Pin1 FP peptide displacement, HiFluor488, 10 min; Potency, µM (highest dose often 115 µM), usual class: inhibitors; hit rate 0.009% among 390,000; AID 504891, 2011; active = well fitted inhibition curve with a large enough effect in the polarisation, with a control signal flat, not every such curve was filed as active; inconclusive = small, poorly fitted or top-dose-only effect, or effect the other way, or a change in a side signal; inactive = no such curve, though single readings can be large or run the other way; the % refers to the polarisation
Target sequence (Q13526 whole entry, looked up): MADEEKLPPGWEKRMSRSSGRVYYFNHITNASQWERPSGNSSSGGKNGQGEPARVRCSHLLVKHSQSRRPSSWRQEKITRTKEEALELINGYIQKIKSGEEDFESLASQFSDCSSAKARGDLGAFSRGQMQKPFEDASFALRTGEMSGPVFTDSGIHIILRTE
a7 integrin act: qHTS for Activators of Integrin-Mediated Alleviation for Muscular Dystrophy; alpha7betagal myoblasts, beta-gal FDG fluorescence, 48 h; hit rate 0.064% among 350,000; Potency, µM (highest dose often 38.3 µM), actives largely listed as activators; note: nearly all actives have a fitted effect of over 60% in size
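Alpha7betagal+/- myoblasts (passage 13) were plated 16-24 hr, then exposed to compounds (1:260 dilution of DMSO stock) for 48 hours at 37C. After MPER lysis, β-galactosidase reporter activity was read as FDG fluorescence (ex 480/em 540) after 30 minutes.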
ClpP mod: qHTS Assay for Activators of ClpP. hit rate 1.9% among 340,000. purified B. subtilis ClpP, FRET peptide cleavage, 20 min. AID 651965, 2013. Potency, µM (highest dose often 57.5 µM). ATP-dependent Clp protease proteolytic subunit (Bacillus subtilis (strain 168)), P80244; active = well fitted falling curve with a large enough effect; inconclusive = small, poorly fitted or top-dose-only effect; inactive = no such curve, though single readings can be large or run the other way; note: the source files actives as falling curves though it sought activators and does not explain the sign; nearly all actives have a fitted effect of over 65% in size
Target sequence (P80244 whole entry, looked up): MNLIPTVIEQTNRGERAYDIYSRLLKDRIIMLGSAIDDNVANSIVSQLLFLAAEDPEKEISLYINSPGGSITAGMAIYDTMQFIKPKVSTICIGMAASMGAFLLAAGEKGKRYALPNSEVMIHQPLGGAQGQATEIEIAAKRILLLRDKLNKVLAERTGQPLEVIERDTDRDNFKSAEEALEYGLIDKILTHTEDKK
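Buffer: 100 mM Tris/HCl pH8, 100 mM KCl, 0.05% low protease BSA, 2.5% glycerol, 0.01% Tween-20. ClpP 10 microg/mL final; 20 min RT; delta FRET normalized to ADEP and DMSO controls.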
IL-2 act: qHTS of IL-2 Activators; IL-2 activation reporter assay, cell-based qHTS; stimulated with anti-CD3/CD4/CD28 beads; in transgenic mouse T cells; activation, % (series mostly up to about 46 µM); hit rate 0.065% among 360,000; AID 652025, 2013; in the data active = activation above about 50%; inconclusive = mostly about 30% to 49%
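Readout is EGFP and DsRed signal by fluorescent plate cytometry after 18 h at 37 degrees C. Transgenic mouse T cells (750/well) received compound for 60 min before bead stimulation (anti-CD3, anti-CD4, anti-CD28); memory T cells served as non-tolerant control.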
USP2a block: qHTS Assay for Inhibitors of Ubiquitin-specific Protease USP2a Using CHOP2 as the Reporter | USP2 core, Ub-CHOP2 coupled fluorogenic reporter, 485/531 | Potency, µM (series often up to 38.3 µM), hits mostly inhibitors | hit rate 0.01% among 330,000
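Deubiquitinase activity read as fluorescence (485/531 nm) after Ub-CHOP2 cleavage activates the enterokinase reporter on its substrate; USP2 core 10nM, Ub-CHOP2 and substrate 25nM each, 30min compound preincubation then 60min RT; data normalized to NEM, curves fitted.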
PKM2 act: qHTS Assay for Activators of Human Muscle isoform 2 Pyruvate Kinase. purified PKM2, Kinase-Glo ATP luminescence, activation; response scale: 0% is enzyme alone, no compound. Potency, µM (highest dose often 57.5 µM), most hits filed as activators. hit rate 0.34% among 260,000; note: nearly all actives have a fitted effect of over 55% in size
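ATP formation by purified human PK-M2, quantified via coupled luciferase luminescence after 1 h at room temperature with 0.1 mM ADP and 0.5 mM PEP final.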
HeLa tox: Secondary assay for Activators of Human Pyruvate Kinase M2 isoform - Cell Titer Glo cytotoxicity assay; AID 1898, 2009; shares compounds with PKM2 act; 230 tested, under 10 active; activity change, negative = cytotoxicity, % at 57.5 µM; HeLa viability, CellTiter-Glo ATP luminescence, 24 h
Each line names hits and unclear results; the compound was inactive in the other large screens (follow-up assays come after a bar, where shown). The list is not random: actives were taken first. Their share in the collection is about 1.9%. Unless noted, calls come from the whole dose curve; as a rule, active = well fitted curve in the direction sought with a large enough effect; inconclusive = small, poorly fitted or top-dose-only effect, or another doubt; inactive = no such curve, though single readings can be large; an effect the other way counts as inactive or inconclusive.

Cc1cn2c(=O)cc(COc3cccc(NC(=O)c4ccc(C(C)(C)C)cc4)c3)nc2s1	ClpP mod 28µM (no result: a7 integrin act, IL-2 act, USP2a block, PKM2 act)
COCCN1CC(O)=C(c2nc3ccccc3c(=O)[nH]2)C1=N	Pin1 inh inconclusive, ClpP mod inconclusive
Cc1nc(Nc2ccncc2)c2oc3ccccc3c2n1	ClpP mod 14µM
CC(CCC(C)[n+]1cccc(Br)c1)[n+]1cccc(Br)c1 (stereo unspecified)	none (no result: Pin1 inh, a7 integrin act, IL-2 act, USP2a block, PKM2 act)
Cc1cccc(S(=O)(=O)NCCC(=O)OC(C)C(=O)NC(=O)NC2CCCCC2)c1 (stereo unspecified)	ClpP mod 32µM
Cc1ccc(-c2nnn(CC(=O)Nc3ccccc3-c3ccccc3)n2)c(-n2cnnn2)c1	ClpP mod 11µM
COc1ccc(/C=N\NC(=O)c2ccccc2Br)cc1COc1ccc(F)cc1	none
COc1ccc(-c2ccc3ncnc(NCc4ccc(C)o4)c3c2)cc1OC	none (no result: a7 integrin act, ClpP mod, IL-2 act, USP2a block, PKM2 act)
CC1CCCCN1c1ncnc(N)c1[N+](=O)[O-] (stereo unspecified)	a7 integrin act 4.5µM (no result: ClpP mod)
CCCCNc1nc(C)nc2c1nc(-c1ccccc1)n2CC1CCN(C)CC1	none (no result: Pin1 inh, a7 integrin act, ClpP mod, IL-2 act, USP2a block)
COc1cc(C2Nc3ccccc3-c3cc(C)nn32)ccc1O (stereo unspecified)	ClpP mod 32µM (no result: a7 integrin act, IL-2 act, USP2a block, PKM2 act)
Cc1cc(C)c(Cc2c(C)nc3c(C(=O)NCc4ccco4)cnn3c2C)c(C)c1	ClpP mod 20µM
Cc1ccc(NS(=O)(=O)c2cc3c(cc2Cl)CCC(=O)N3)cc1C	none (no result: a7 integrin act, ClpP mod, IL-2 act, USP2a block, PKM2 act)
CCOC(=O)C1=C(C)Nc2sc(C(=O)c3ccc(C)cc3)c(N)c2C1c1ccc(C(=O)OC)cc1 (stereo unspecified)	ClpP mod 8.9µM
O=C(CSCc1ccc(Cl)c(Cl)c1)Nc1c[nH]c(=O)[nH]c1=O	ClpP mod 13µM
Cc1cc(NC(=O)c2cnn3c(C(F)(F)F)cc(-c4ccccc4)nc23)no1	PKM2 act 3.5µM | HeLa tox inactive
CCc1ccc(-c2nc(SCC(=O)NCC3CCCO3)c(-c3ccc(C)cc3)[nH]2)cc1 (stereo unspecified)	Pin1 inh inconclusive, ClpP mod 31.6µM (no result: a7 integrin act, IL-2 act, USP2a block, PKM2 act)
CCOc1cc(S(=O)(=O)NCc2ccc(OC)cc2)c(OCC)cc1-n1cnnn1	ClpP mod 22µM
COc1ccc(S(=O)(=O)Nc2ccc(-n3cccc3)cc2)cc1	PKM2 act 10µM (no result: ClpP mod)
O=C(OCC#CCSc1nnc(-c2cccc3ccccc23)o1)c1sccc1Cl	none (no result: a7 integrin act, ClpP mod, IL-2 act, USP2a block, PKM2 act)
O=C(CSc1nnc(-c2ccccc2)c(-c2ccccc2)n1)N1CCOCC1	none
COc1ccc(-c2cn3c(C)c(C(=O)NCCN4CCOCC4)sc3n2)cc1	ClpP mod 22µM
Cc1ccc(-c2csc(Nc3ccc(C(=O)O)cc3)[n+]2Cc2ccccc2)cc1	a7 integrin act 8.9µM (no result: ClpP mod)
COc1ccc(N2C(=O)CCC(C(=O)N3CCC(C(N)=O)CC3)C2c2ccc(F)cc2)cc1 (stereo unspecified)	none
COc1ccc(/C=C/c2ccnc3ccccc23)c(OC)c1	none (no result: Pin1 inh, a7 integrin act, IL-2 act, USP2a block, PKM2 act)
Cc1nc([N+](=O)[O-])cn1CC(=O)c1ccc2c(c1)OCCCO2	none (no result: Pin1 inh, a7 integrin act, IL-2 act, USP2a block, PKM2 act)
N#Cc1ccccc1NC(=O)COC(=O)/C=C/c1cn(-c2ccccc2)nc1-c1ccc(Cl)cc1	none (no result: ClpP mod)
O=C(c1cnc(N2CCN(c3ncccn3)CC2)c2ccccc12)N1CCN(c2ncccn2)CC1	none
N#Cc1cccc(OC2=NS(=O)(=O)c3ccccc32)c1	none (no result: a7 integrin act, ClpP mod, IL-2 act, USP2a block, PKM2 act)
O=C(NC1CCS(=O)(=O)C1)c1ccc(Br)o1 (stereo unspecified)	none (no result: ClpP mod, PKM2 act)
Cc1ccc(S(=O)(=O)NCCCCCC(=O)Nc2ccccc2C)cc1	none
COc1ccc(NC(=O)CSc2ccc3c4c(cccc24)C(=O)c2ccccc2-3)cc1	Pin1 inh inconclusive, IL-2 act 184
